The campaign covered roughly 69,000 compounds. About 420 (0.61%) showed an effect of 50% or more. The sample holds strong results, similar compounds and a random draw of the others, so the mix is not that of the screen.

This test addresses T1, Histidine--tRNA ligase (Leishmania infantum) (UniProt A4I591).
T1 sequence (whole entry): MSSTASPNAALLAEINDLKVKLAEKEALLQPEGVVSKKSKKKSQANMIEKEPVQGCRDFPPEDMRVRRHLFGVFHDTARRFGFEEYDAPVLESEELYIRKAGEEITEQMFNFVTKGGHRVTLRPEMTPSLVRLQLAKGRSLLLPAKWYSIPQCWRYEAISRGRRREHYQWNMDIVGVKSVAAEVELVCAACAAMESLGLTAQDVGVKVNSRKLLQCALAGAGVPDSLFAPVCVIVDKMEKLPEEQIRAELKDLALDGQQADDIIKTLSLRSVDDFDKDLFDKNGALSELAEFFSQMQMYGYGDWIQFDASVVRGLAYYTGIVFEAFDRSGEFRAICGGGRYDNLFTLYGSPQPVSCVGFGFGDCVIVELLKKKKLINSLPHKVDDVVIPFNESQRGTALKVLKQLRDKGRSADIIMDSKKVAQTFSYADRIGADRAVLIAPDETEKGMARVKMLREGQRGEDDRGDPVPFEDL
In words: Leishmania infantum Histidine tRNA synthetase (LdHisRS). The format is functional. Also on record: scale not given: in the data most compounds retested in dose-response had high values. Particulars: 30 µM.
Take `c1cc(COC[C@]23COC[C@H]2CN(Cc2ccsc2)C3)ccn1`: the Percent Effect stood at 10.1%.

On to `Clc1cc(CN2CCCN3CCCC3C2)c2ncccc2c1` (stereo not given), for which the Percent Effect is 62.9%.

Consider `COc1ccc(CCN)cc1-c1ccc(C(N)=O)cc1`, for which the Percent Effect stood at 71.8%.

As for `c1cnc(N2CCO[C@H]3CN(CC4CCOCC4)C[C@H]32)nc1`, the Percent Effect was 11.7%.

On to `COc1ccc2c(c1)c(C(=O)Nc1nnn[nH]1)cn2C(C)C`, for which the Percent Effect was 52.1%.

As for `COc1ccc(CCN)cc1-c1ccc(O)cc1`, the Percent Effect was found to be -4.22%.

On to `CNCCc1nc2cc(Cl)ccc2[nH]1`, for which the Percent Effect was 14.6%.

Regarding `CNC(=O)[C@H]1C[C@@H]2CN(c3cc(OC)ncn3)C[C@@H]2N1C(C)C`, the Percent Effect is -7.02%.

Turning to `COc1ccc(CCN)cc1-c1ccc(S(C)(=O)=O)cc1`, the Percent Effect was found to be 23.9%.

In the case of `CN1C(Cn2cccn2)C[C@@H]2CN(Cc3cccnc3)CC[C@@H]21` (stereo not given in full), the Percent Effect was determined as 13.7%.

In the case of `CNc1ncccc1CN1CCN2CCN(C)CC2C1` (stereo not given), the Percent Effect was 6.33%.

On to `CNCCc1nc2cc(F)ccc2[nH]1`, for which the Percent Effect is 55.3%.

In the case of `COc1ccc2c(c1)c(C(=O)Nc1nnn[nH]1)cn2C`, the Percent Effect turned out to be 18.8%.

Consider `COc1ccc2c(c1)c(C(=O)Nc1n[nH]c(C(C)C)n1)cn2C(C)C`, for which the Percent Effect is 22.9%.

On to `Cc1noc(C)c1CN1CC[C@H]2OCC[C@@]2(C(=O)N2CCCO2)C1`, for which the Percent Effect was 17.6%.

In the case of `O=C1[C@@H]2CCN(C3CCC3)C[C@@H]2OCCN1Cc1ccncc1`, the Percent Effect came to 17.2%.

On to `Cc1cccc2cc(CN3CCCN4CCC[C@H]4C3)c(=O)[nH]c12`, for which the Percent Effect is 17.5%.

For `O=C1[C@H]2CN(CC3CC3)C[C@H]2CN1c1ccsc1`, the Percent Effect turned out to be 3.01%.

`CCNCCc1nc2cc(F)ccc2[nH]1`: the Percent Effect was 25.8%.

As for `O=C1[C@H]2CN(Cc3ccccn3)C[C@H]2CN1c1ccsc1`, the Percent Effect worked out at 6.42%.

The values are drawn from ChEMBL document CHEMBL3988442, “University of Dundee, Small-Polar-MMV Screening Library” (2021).
